# Reference: the supplement of paper PMC4371806
# The full ranking holds about 2,300 compounds; the median of “plate-normalized OD600 growth (mean of duplicates)” is about 0.29, and the lowest 2% start at about 0.22. The sample holds the lowest values, similar compounds and a random draw of the others, so the mix is not that of the screen.
# Tested on: Escherichia coli BW25113
# Assay: plate-normalized OD600 growth (mean of duplicates) (OD600 (normalized)); higher = more growth (less inhibition)
# Details: 10 µM
# Description: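 E. coli BW25113 in LB (100 µl, 96-well, no shaking) was exposed to 10 µM of each compound from a ~30,000-member library and grown at 37°C for 24 h or 15°C for 48 h, in duplicate. Growth was read as OD600 and the duplicate ODs were normalized across screening plates to correct plate-to-plate variation. Hits were >3σ below the mean OD600 at 15°C and <2σ below the mean at 37°C.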
SMILES,"plate-normalized OD600 growth (temperature: 15°C, 48 h)","plate-normalized OD600 growth (temperature: 37°C, 24 h)"
COCc1cc(C)c2c(n1)sc1c2nc(C)n2c3ccccc3nc12,0.244,0.619
CCOc1ccc(-n2nc3ccc(NC(=O)COc4ccccc4C)cc3n2)cc1,0.235,0.616
COc1ccc(C2CC(=O)N2C2(C(=O)Nc3c(C)cccc3C)CCCCC2)cc1OC (stereo unspecified),0.24,0.605
NS(=O)(=O)c1ccc(-n2ncc3ccccc3c2=O)cc1,0.214,0.646
COc1cc(S(=O)(=O)N2CCN(c3c(C)cccc3C)CC2)c(OC)cc1Cl,0.253,0.617
O=C1CCc2cccc3cccc1c23,0.235,0.604
CC1(O)N(CCN)C(=O)OC12CCCCC2 (stereo unspecified),0.269,0.626
CC1(C)OC(=O)N(CCCCCCN2C(=O)OC(C)(C)C2(C)O)C1(C)O (stereo unspecified),0.197,0.652
NC(N)=Nc1nc(-c2cc(Cl)sc2Cl)cs1,0.242,0.607
COc1cc(CCNC(=O)OC(C)(C)C)c([S+]([O-])CSCc2ccccc2)cc1OC (stereo unspecified),0.238,0.613
Cc1oc(CC(C)C)cc1C(=O)Nc1cccc(C(=O)O)c1,0.255,0.643
NC(=O)C1CCN(C(=O)c2ccco2)CC1,0.25,0.628
N#CC(C(=O)Nc1cccc(C(F)(F)F)c1)C(=S)Nc1ccccc1Cl (stereo unspecified),0.254,0.644
Cc1cc(C=Nc2ccc(Cl)c(O)c2)c(C)n1-c1ccc(Cl)cc1,0.248,0.605
Cc1ccc(N2CC(=O)N(/N=C/c3ccc(F)cc3)C2=S)cc1,0.232,0.63
CCOC(=O)/C(C(C)=O)=C1/SCC(C)S1 (stereo unspecified),0.235,0.609
O=C(Nc1nc(-c2ccccc2)cs1)C1CC(O)CN1C(=O)Oc1ccccc1 (stereo unspecified),0.263,0.648
Cc1ccc(C=Nc2ccc(-c3ccc(N=Cc4ccc(C)o4)c(C)c3)cc2C)o1,0.224,0.622
O=C1C(Cl)=C(Oc2cc(Cl)c(Cl)cc2Cl)C(=O)c2ccccc21,0.211,0.613
CCC(C)(C)C1CCc2sc3nc[nH]c(=O)c3c2C1 (stereo unspecified),0.248,0.626
O=C1/C(=C\c2ccc(Cl)cc2Cl)N=C(c2ccccc2)N1C1CC1,0.241,0.577
CN1N=C(SCc2ccc(Cl)cc2Cl)Sc2c1cnn(C)c2=O,0.25,0.591
Cc1ccc(C(=O)c2sc3nc(-c4cccs4)cc(C(F)(F)F)c3c2N)cc1,0.239,0.623
NC1=Nc2nc(Nc3ccccc3)sc2/C(=C/c2ccc(O)cc2)N1,0.248,0.628

SMILES,"plate-normalized OD600 growth (temperature: 15°C, 48 h)","plate-normalized OD600 growth (temperature: 37°C, 24 h)"
COc1cc(C(=S)N2CCCCC2)ccc1OC(=O)c1ccccc1,0.00796,0.606
CSCCC(NC(=O)c1ccccc1)C(=O)OCC(=O)Nc1ccccc1C#N (stereo unspecified),0.236,0.619
CCOC(=O)c1cnn(-c2ccc(NS(=O)(=O)c3ccc(Cl)cc3)cc2)c1C(F)(F)F,0.233,0.609
Cc1cc(NC(=NS(=O)(=O)c2ccc(Br)cc2)c2ccccc2)c(Cl)c(C)c1O,0.214,0.634
Cc1nnsc1C(=O)Nc1ccc(CN2CCS(=O)(=O)CC2)cc1,0.244,0.614
CC(C)(C)NC(=O)c1cc(NC(=O)C(F)(F)F)cc(NC(=O)C(F)(F)F)c1,0.234,0.605
N#CC1=C2N=C(N)c3c(sc4c3CCCC4)N2C2=C(C(=O)CCC2)C1c1cccnc1 (stereo unspecified),0.246,0.624
Cc1cccc(-n2c(C)cc(C=Nc3ccc(Cl)cc3O)c2C)c1,0.249,0.613
CCOC(=O)C(=CNNS(=O)(=O)c1cc(C(F)(F)F)cc(C(F)(F)F)c1)C(=O)OCC,0.246,0.602
COc1c(Cl)cnc(Cl)c1C(N)=O,0.265,0.636
Cc1oc(-c2ccccc2)cc1C(=O)N1CCN(c2ccc([N+](=O)[O-])cc2)CC1,0.265,0.667
Nc1c(C(=O)c2ccc(Br)cc2)sc2nc(-c3ccccc3)cc(-c3ccccc3)c12,0.256,0.621
Cc1cc(NC(=NS(=O)(=O)c2ccc(Br)cc2)c2ccccc2)cc(C)c1O,0.251,0.652
COc1ccc(Nc2nc(N/N=C/c3ccc(-c4cccc(C(=O)O)c4)o3)nc(Nc3ccccc3)n2)cc1,0.226,0.634
CCOC(=O)COc1nc(-c2ccccc2)cc(-c2ccccc2)c1C#N,0.251,0.629
O=C1c2cccc3c(SCCO)ccc(c23)C(=O)N1CCc1ccccn1,0.265,0.634
CC1CCN(CCC(=O)Nc2ccc(Cl)cc2)CC1,0.261,0.643
COC(=O)CSc1nc(N)cc(=O)[nH]1,0.247,0.605
CCN(CC)c1ccc(C2C(C(=O)OC3CCCCC3)=C(C)NC3=C2C(=O)CC(c2ccc(Cl)cc2)C3)cc1 (stereo unspecified),0.238,0.614
CC(C)(C)n1ncc(N/N=C/c2ccc(Cl)cc2)c(Cl)c1=O,0.238,0.605
CCOC(=O)C(=CNNC(=O)c1ccccc1-n1cccc1)C(=O)OCC,0.213,0.618
O=C(O)c1cccc(S(=O)(=O)Nc2ccc(Cl)cc2)c1,0.257,0.625
CC(Oc1ccccc1)C(=O)Nc1ccc(Cl)cc1 (stereo unspecified),0.222,0.64
Cc1ccc(NC(=O)Nc2ccc(C)c(NC(=O)Nc3ccc(C)cc3)c2)cc1,0.242,0.578
